Among the test systems are HCT-15 colon; HT29 colon; SNB-75 CNS; SNB-19 CNS; U251 CNS; PC-3 prostate; SK-MEL-5 melanoma; UACC-62 melanoma; SK-MEL-28 melanoma; LOX IMVI melanoma.
Holding throughout (assay): NCI-60 one-dose screen, 48 h (100 = growth as untreated, 0 = no growth, -100 = all killed)
Common to all, as to details: 10 µM unless noted

This note sets out measurements from PubChem BioAssay (NCI).

About 83,000 compounds went through this panel and 20% of them were active in at least one assay; those are over-represented in the sample as a whole.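 Activity criterion: percent growth below 10, measured after cells in 96-well plates were exposed to a single compound concentration for 48 hours.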 Values without a mark were called inactive. Active and inactive are the calls of the source.

Turning to `COc1cccc2c1C(=O)c1c(O)c3c(c(O)c1C2=O)C[C@@](O)(C(=O)CO)C[C@@H]3OC1C[C@H](N)[C@H](O)[C@H](C)O1` (stereo partly specified), the growth in the test on HCT-15 colon was 18.4%; in the test with HT29 colon, -13.1% (active); in the test with SNB-75 CNS, -76.1% (active); in the test on SNB-19 CNS, 8.7% (active); in the test on U251 CNS, 2.94% (active); with PC-3 prostate it was -2.52% (active). Further, the growth was -86.4% (active) in the test with SK-MEL-5 melanoma, -59% (active) with UACC-62 melanoma and -30% (active) in the test on SK-MEL-28 melanoma.

For the compound `O=C1C(Cl)=C(Nc2ccc(S(=O)(=O)c3ccc(NC4=C(Cl)C(=O)c5ccccc5C4=O)cc3)cc2)C(=O)c2ccccc21`, the growth with HCT-15 colon is 0.496% (active); with HT29 colon, 32.6%; in the test with SNB-75 CNS, 57.7%; in the test with SNB-19 CNS it was 44.8%; with U251 CNS, 5.68% (active); in the test with PC-3 prostate, 15.8%. Further, the figures for the growth in the test with SK-MEL-5 melanoma, in the test on UACC-62 melanoma and in the test with SK-MEL-28 melanoma were 49.3%, 12.5% and 14.2%, respectively.

`CCOC(=O)c1ccc2c(c1)[n+](=O)c(C(=O)C1CCCS1)c(C(F)(F)F)n2[O-]` (stereo unspecified): the growth in the test on HCT-15 colon is -72% (active); in the test on HT29 colon it was -82.4% (active); in the test on SNB-75 CNS, -100% (active); in the test on SNB-19 CNS, -77.4% (active); in the test on U251 CNS it was -100% (active); in the test with PC-3 prostate it was -75.4% (active). Moreover, the growth with SK-MEL-5 melanoma was -96.9% (active); in the test on UACC-62 melanoma, -80.4% (active); with SK-MEL-28 melanoma, -93.6% (active).

Take `C=C(C)[C@@H]1CC[C@]2(C)[C@H](CC[C@@H]3[C@H]4[C@H]5OC[C@@]4(CCC5(C)C)CC[C@]32C)[C@@]1(C)CCCN`: the growth in the test with HCT-15 colon is -79.6% (active); in the test with HT29 colon, 6.05% (active); in the test with SNB-75 CNS, 95.2%; with SNB-19 CNS, 94.2%; in the test with U251 CNS it was -19.2% (active); in the test with PC-3 prostate it was 64%. The growth with SK-MEL-5 melanoma is 97.4%; in the test on UACC-62 melanoma it was 98.5%; with SK-MEL-28 melanoma, 34.7%.

Take `c1ccc2[nH]c(-c3cc(-c4ccc5c(c4)OCO5)n[nH]3)nc2c1`: the growth with HCT-15 colon is 56.7%; with HT29 colon, 67.5%; with SNB-75 CNS, 33.8%; with SNB-19 CNS, 68.3%; with U251 CNS, 36.6%; in the test on PC-3 prostate, 50.4%. The growth was 13.2% in the test with SK-MEL-5 melanoma, 49.7% in the test with UACC-62 melanoma and 71.3% in the test on SK-MEL-28 melanoma.

In the case of `N#Cc1c(-c2ccco2)nc2c(c(-c3ccccc3)nn2-c2ccccc2)c1-c1ccc(O)cc1`, the growth is 38.4% in the test on HCT-15 colon; 30.2% with HT29 colon; 71.1% in the test on SNB-75 CNS; 95.9% with SNB-19 CNS; 61.6% with U251 CNS; 23.8% with PC-3 prostate. Besides, the growth with SK-MEL-5 melanoma is 87.1%; in the test on UACC-62 melanoma, 89.2%; with SK-MEL-28 melanoma, 74.7%.

Regarding `O=S(=O)(NCCNc1cc(-c2cn(-c3ccccc3)nc2-c2cccc(O)c2)ccn1)c1ccc(F)cc1`, the growth with HCT-15 colon is 6.55% (active); in the test with HT29 colon it was 1.75% (active); in the test on SNB-75 CNS, 45.6%; in the test on SNB-19 CNS, 46.5%; in the test on U251 CNS, 17.4%; in the test on PC-3 prostate, 15.1%. The growth in the test with SK-MEL-5 melanoma was -12% (active); with LOX IMVI melanoma, 27.7%.

On to `CSc1ccc(N(C)c2nc(C)nc3c2CCC3)cc1`, for which the growth in the test with HCT-15 colon is 7.62% (active); with HT29 colon it was -9.35% (active); in the test with SNB-75 CNS it was 35.1%; in the test on SNB-19 CNS it was 38.1%; with U251 CNS, 12.1%; with PC-3 prostate, 20.1%. Besides, the values for the growth with SK-MEL-5 melanoma and in the test with LOX IMVI melanoma were -38.2% (active) and 10.2%, respectively.

As to `CCCCCCCC(=O)SCC/C=C/[C@@H]1CC(=O)NCc2cccc(n2)CN(Cc2ccc3ccccc3c2)CC(=O)N[C@@H](C(C)C)C(=O)O1`, the growth is 57.8% in the test on HCT-15 colon; 14.5% with HT29 colon; 29.2% in the test with SNB-75 CNS; 48.9% with SNB-19 CNS; 35.9% with U251 CNS; 34.8% in the test with PC-3 prostate. Also, the growth with SK-MEL-5 melanoma is 9.24% (active); with LOX IMVI melanoma it was 5.42% (active).

For `O=S(=O)(NCCNc1cc(-c2cn(-c3ccccc3)nc2-c2cccc(O)c2)ccn1)c1ccccc1`, the growth was 17.9% in the test on HCT-15 colon; 24.1% in the test on HT29 colon; 78.4% in the test with SNB-75 CNS; 72.4% with SNB-19 CNS; 43.3% in the test with U251 CNS; 30.1% in the test with PC-3 prostate. The values for the growth in the test on SK-MEL-5 melanoma and in the test on LOX IMVI melanoma were 34% and 54.7%, respectively.

For the compound `COc1cccc(-c2nn(-c3ccccc3)cc2-c2ccnc(NCCCNS(=O)(=O)c3cccc(F)c3)c2)c1`, the growth is 21.9% in the test on HCT-15 colon; 15.1% in the test with HT29 colon; 55.4% in the test with SNB-75 CNS; 42.8% in the test on SNB-19 CNS; 27.5% with U251 CNS; 11.9% with PC-3 prostate. Besides, the results for the growth in the test on SK-MEL-5 melanoma and with LOX IMVI melanoma were -45.6% (active) and 27.5%, respectively.

`Nc1c(C(=O)Nc2c(Cl)cccc2Cl)sc2nc3c(cc12)CCCC3`: the growth was 41.9% in the test with HCT-15 colon; 43.3% with HT29 colon; 71.6% in the test on SNB-75 CNS; 82.8% in the test with SNB-19 CNS; 74.1% with U251 CNS; 80% in the test on PC-3 prostate. Further, the growth is 83.1% in the test on SK-MEL-5 melanoma and 59.4% with LOX IMVI melanoma.

Regarding `CCc1cccc(CC)c1NC(=O)c1sc2nc3c(cc2c1N)CCCC3`, the growth in the test on HCT-15 colon was 55%; in the test with HT29 colon, 77.4%; with SNB-75 CNS, 54.2%; in the test on SNB-19 CNS, 71.3%; in the test on U251 CNS, 73.4%; in the test on PC-3 prostate it was 63%. In addition, the figures for the growth in the test with SK-MEL-5 melanoma and in the test on LOX IMVI melanoma were 63.9% and 75.2%, respectively.

For the compound `COc1cccc(-c2nn(-c3ccccc3)cc2-c2ccnc(NCCCO)c2)c1`, the growth in the test with HCT-15 colon was 26.3%; with HT29 colon it was 7.65% (active); in the test with SNB-75 CNS, 23.4%; in the test with SNB-19 CNS it was 36.3%; with U251 CNS, 21%; with PC-3 prostate, 46.4%. The growth was 29.8% in the test with SK-MEL-5 melanoma and 33.6% in the test on LOX IMVI melanoma.

For the compound `CCCCCCCC(=O)SCC/C=C/[C@@H]1CC(=O)NCc2cccc(n2)CN(Cc2ccc(Cl)cc2)CC(=O)N[C@@H](C(C)C)C(=O)O1`, the growth with HCT-15 colon was 20.7%; in the test with HT29 colon, -2.23% (active); in the test with SNB-75 CNS, 18.6%; with SNB-19 CNS it was 15.3%; with U251 CNS, -48.2% (active); with PC-3 prostate, 9.67% (active). Further, the growth was -84.6% (active) in the test with SK-MEL-5 melanoma and -61.5% (active) in the test on LOX IMVI melanoma.
